Assay outcomes: PubChem BioAssay, several laboratories
IEC-6 cytotox: cytotoxicity in IEC-6 intestinal epithelial cells, primary screen, cytotoxicity control for KLF5 inhibitor project, cell-based, luminescence; inhibition, % at 5 µM; IEC-6 cytotoxicity, luminescence viability; hit rate 0.78% among 290,000; AID 1825, 2009; in the data active means inhibition above about 22%
aSyn UTR inh: MLPCN primary screen, SNCA 5' untranslated region. hit rate 0.82% among 300,000. alpha-synuclein 5'UTR reporter, inhibitor activity. inhibition, % (tested at 7.5 µM); in the data active means inhibition above about 60%;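 further: H4 neuroglioblastoma cells stably carrying SNCA 5'UTR luciferase fusion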
APP 5UTR inh: inhibitors of APP translation via 5'UTR reporter, primary screen, APP 5'UTR luciferase, SH-SY5Y cells; SH-SY5Y APP 5'UTR-luciferase reporter, luminescence; hit rate 0.82% among 190,000; AID 1285, 2008; inhibition, % at 2 µM;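 active means inhibition above a set limit, derived from the sample mean plus 3 SD, cut at about 45% in these data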
Ba/F3 V617F tox: reduced viability of JAK2V617F-dependent Ba/F3 cells, primary screen, JAK2V617F inhibitor project, cell-based, Ba/F3 EpoR-JAK2V617F, luminescence. ATP luminescence. inhibition, % at 5.6 µM. hit rate 1.1% among 220,000. AID 1446, 2008;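 active means inhibition above the campaign mean plus 3 SD over all tested compounds, cut at about 24% in these data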;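 further: cytokine-independent growth of Ba/F3 cells driven by EpoR plus mutant JAK2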
KLF5 inhibitor: KLF5 expression inhibitors, primary screen, DLD-1 cells, luminescence; DLD-1 KLF5 promoter-luciferase reporter; inhibition, % at 5 µM; hit rate 0.23% among 290,000; AID 1700, 2009;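 active means inhibition above a per-plate limit of that plate's mean compound inhibition plus 3 SD, cut at about 60% in these data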;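 further: higher means less KLF5 promoter-driven luciferase light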
BaF3 parental: parental Ba/F3 cell viability inhibition, counter-screen for JAK2V617F inhibitor project, murine pro-B, CellTiter-Glo luminescence | CellTiter-Glo ATP luminescence | inhibition, % at 5.6 µM | hit rate 1.1% among 220,000 | AID 1486, 2009;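 active means inhibition above a per-campaign cutoff, the mean inhibition of all tested compounds plus 3 SD, cut at about 27% in these data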
Each line names hits and unclear results; the compound was inactive in the other large screens. An excerpt weighted towards active compounds, which were near 2.2% of everything screened.

O=C1/C(=C/c2ccncc2)CCC/C1=C\c1ccncc1	APP 5UTR inh 82
Cc1ccc(S(=O)(=O)Nc2cccc(C(=O)NCc3ccc(S(N)(=O)=O)cc3)c2)cc1	none (no result: APP 5UTR inh, Ba/F3 V617F tox, BaF3 parental)
CC[N+]1=C(C)C(C)(C)c2cc(C)ccc21	Ba/F3 V617F tox 65, BaF3 parental 72
Cc1ccn2cc(-c3ccc(Br)cc3)nc2c1	aSyn UTR inh 62.7 (no result: APP 5UTR inh)
CC(C)(C)c1ccc(-c2cc(N)n[nH]2)cc1	aSyn UTR inh 91, APP 5UTR inh 61
CC(=O)Nc1ccc(S(=O)(=O)N(C)CCOCc2ccccc2)cc1	BaF3 parental 43
CCOc1ccccc1-c1nc(CN2CCN(C(=O)c3ccco3)CC2)c(C)o1	none (no result: APP 5UTR inh, Ba/F3 V617F tox, BaF3 parental)
Cc1nc(SCC(=O)Nc2cccc(Cl)c2)n[nH]1	none
CC1CCN(S(=O)(=O)c2cccc(S(=O)(=O)N3CCCC3)c2)CC1	none (no result: APP 5UTR inh, Ba/F3 V617F tox, BaF3 parental)
O=[N+]([O-])c1ccc(-c2nc(C(Cl)Cl)c3ccccc3n2)cc1	aSyn UTR inh 129 (no result: APP 5UTR inh)
CCN(CC)S(=O)(=O)c1ccc(NC(=O)CO/N=C(\N)c2ccccc2)cc1	none (no result: IEC-6 cytotox, APP 5UTR inh, Ba/F3 V617F tox, KLF5 inhibitor, BaF3 parental)
Cc1nc2ccccc2c(=O)n1/N=C/c1cccs1	APP 5UTR inh 53
O=C(NCc1ccc(F)cc1)c1cc2c(s1)CS(=O)(=O)C2	none (no result: APP 5UTR inh, Ba/F3 V617F tox, BaF3 parental)
N#C/C(=C\c1cccnc1)C(=O)Nc1ccc(S(N)(=O)=O)cc1	none (no result: APP 5UTR inh, Ba/F3 V617F tox, BaF3 parental)
CCCNC(=O)CSCc1nc(-c2ccc(SC)cc2)oc1C	none
O=c1cc(-c2c(F)c(F)c(F)c(F)c2F)oc2ccccc12	none
O=C(Nc1cc(-c2nc3ncccc3o2)ccc1Cl)c1cccs1	none (no result: APP 5UTR inh, Ba/F3 V617F tox, BaF3 parental)
CCSc1nnc([C@H](Cc2ccccc2)NC(=O)OC(C)(C)C)o1	none
Cc1[nH][nH]c(=O)c1C(c1c(C)[nH][nH]c1=O)c1cn(Cc2ccccc2Cl)c2ccccc12	APP 5UTR inh 48.7
CNC(=O)c1ccc(S(=O)(=O)c2ccc(Cl)cc2)c(NC(C)=O)c1	none (no result: APP 5UTR inh, Ba/F3 V617F tox, BaF3 parental)
CC(=O)c1sc2nc(-c3cccs3)ccc2c1N	none
Clc1ccc(OCCOCCN2CCc3ccccc3C2)c(Cl)c1	none
Cc1cc(C(=O)CSc2nnc3ccccn23)c(C)n1-c1ccccc1	aSyn UTR inh 102
COc1ccc(C(=O)Cn2c(=N)n(C)c3ccccc32)cc1	none (no result: APP 5UTR inh)
COc1ccc2c(C)nc(Nc3nc(C)c(C)c(=O)[nH]3)nc2c1	aSyn UTR inh 103
Cc1nn(C)c(C)c1/C=C(/C(=O)C(C)(C)C)n1cncn1	aSyn UTR inh 89 (no result: APP 5UTR inh)
COc1ccc(C(Nc2cc(C)ccn2)c2ccc3ccc(C)nc3c2O)cc1 (stereo unspecified)	none (no result: APP 5UTR inh)
Oc1ccccc1-c1nnc(SCCN2CCOCC2)n1Cc1ccccc1	aSyn UTR inh 80.7, Ba/F3 V617F tox 94.2, BaF3 parental 82.6
Cc1c(CCC(=O)N2CCC(C(=O)O)(c3ccccc3)CC2)c(=O)oc2cc3oc4c(c3cc12)CCCC4	aSyn UTR inh 67 (no result: APP 5UTR inh, Ba/F3 V617F tox, BaF3 parental)
COc1cccc(/C=N/Nc2ncnc3c2ncn3Cc2ccccc2)c1O	aSyn UTR inh 101.9, APP 5UTR inh 88.3, Ba/F3 V617F tox 71.0, BaF3 parental 58.6
CC(C)(C)NC(=O)COC(=O)CCC(=O)c1cccs1	none
CC(C)(C)c1ccc(C(=O)CCCSC2=C(C#N)C(c3ccco3)C3=C(CCCC3=O)N2)cc1 (stereo unspecified)	none (no result: aSyn UTR inh)
CN(C)C(CNC(=O)c1c(F)cccc1Cl)c1ccco1 (stereo unspecified)	none (no result: APP 5UTR inh, Ba/F3 V617F tox, BaF3 parental)
c1ccc(CNc2c3c(nc4ncnn24)CCC3)cc1	none (no result: APP 5UTR inh)
CCN(CC)CCSc1nnc2c3ccccc3n(Cc3ccccc3)c2n1	Ba/F3 V617F tox 29.4, BaF3 parental 48.8 (no result: APP 5UTR inh)
N#Cc1c(-c2cccs2)cc(-c2cccs2)[nH]c1=O	none (no result: APP 5UTR inh)
CCOC(=O)N1CCN(CC(=O)Nc2ccc(F)c(F)c2)CC1	none
COc1ccc2cc(CN(CC3CCCO3)C(=O)Nc3ccccc3OC)c(=O)[nH]c2c1 (stereo unspecified)	aSyn UTR inh 66
CC[n+]1c(/C=C/N(C)c2ccccc2)oc2ccc(Cl)cc21	Ba/F3 V617F tox 54.1, BaF3 parental 59.0
COC(=O)c1nn(-c2ccc(-c3ccccc3)cc2)cc1O	aSyn UTR inh 67
Cc1ccc(NC(=O)/C=C/c2ccc([N+](=O)[O-])s2)cc1	APP 5UTR inh 84.5
CCOc1ccc(/C=N/NC(=O)C2CCCC2)c(OCC)c1	none (no result: APP 5UTR inh, Ba/F3 V617F tox, BaF3 parental)
COc1ccccc1/C=N/Nc1cc(C)nc2ccc(C)cc12	none (no result: APP 5UTR inh, Ba/F3 V617F tox, BaF3 parental)
Cc1ccccc1NC(=O)c1cnc2ccccn2c1=O	aSyn UTR inh 62
O=C(NCCc1ccccc1C(F)(F)F)C1CCC(=O)N(C2CC2)C1 (stereo unspecified)	none (no result: APP 5UTR inh, Ba/F3 V617F tox, BaF3 parental)
COc1ccc2nc(NC(=O)Nc3cccc4ccccc34)sc2c1	none
CCC1=[N+](C)c2cccc3cccc(c23)N1C	Ba/F3 V617F tox 37, BaF3 parental 41
O=C1/C(=N\S(=O)(=O)c2cccs2)C([n+]2ccc(CCCc3ccccc3)cc2)=C([O-])c2ccccc21	aSyn UTR inh 91.1 (no result: APP 5UTR inh)
Cc1ccc(-c2nc3ccccn3c2Nc2ccccc2)o1	BaF3 parental 92
C=CCNC(=S)N/N=C(\C)c1ccccn1	IEC-6 cytotox 91, aSyn UTR inh 86, APP 5UTR inh 93, Ba/F3 V617F tox 98, BaF3 parental 91
N=c1sc2ccccc2n1-c1ccccc1	none
NS(=O)(=O)c1ccc(NC(=O)C2C3C=CC(C3)C2C(=O)O)cc1 (stereo unspecified)	none
COc1ccccc1NC(=O)C(CC=C(Cl)Cl)C(C)=O (stereo unspecified)	BaF3 parental 39.1
O=C(C1Cc2ccccc2CN1C(=O)c1ccccc1)N1CCN(c2ccccc2)CC1 (stereo unspecified)	Ba/F3 V617F tox 58.1, BaF3 parental 47.0 (no result: APP 5UTR inh)
Cn1c(N2CCOCC2)c(/C=N/OC(=O)c2ccc(F)cc2)c2ccccc21	aSyn UTR inh 73
C=CC[n+]1c(-c2ccc(C)cc2)csc1Nc1ccc(NC(C)=O)cc1	aSyn UTR inh 100, APP 5UTR inh 50
CC(=O)c1ccc(N2CCN(C(=S)NCCCN(C)C)CC2)cc1	none
CCN(CC)c1ccc(/C=N/Nc2nc(C)cc(=O)[nH]2)c(O)c1	aSyn UTR inh 95, APP 5UTR inh 85
CN1CCc2c(n(CC(O)CNCc3ccccc3)c3ccccc23)C1=O (stereo unspecified)	none
CNC(=S)N/N=C/c1cc(Br)c(OCc2ccncc2)c(OC)c1	none (no result: APP 5UTR inh, Ba/F3 V617F tox, BaF3 parental)
Cc1cc(-c2cccs2)c(C#N)c(=S)[nH]1	BaF3 parental 63 (no result: APP 5UTR inh)
CCCc1n(CC(O)COC2CCCCC2)c2ccccc2[n+]1C (stereo unspecified)	Ba/F3 V617F tox 26.3, BaF3 parental 54.9
